Results reported in the supplement of paper PMC12636033.
± gives the standard deviation of the averaged measurements. In all, about 33,000 sequences were measured (“E-score (rank enrichment, -0.5 to 0.5)”: median about -0.0028, highest 2% from about 0.23 on). The sample holds the highest values, similar sequences and a random draw of the others, so the mix is not that of the screen.

Tested on: 2Sb-muMax20 (muMax20 with two 1,3-bis(methyl)benzene Cys staples, A13C/A17C and Q88C/A92C, C-terminal Lys)
Assay: PBM 8-mer E-score (E-score (rank enrichment, -0.5 to 0.5)); higher = stronger preferential binding
Protocol: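 Protein binding microarray (universal PBM chip covering all 10-mers in fixed probe flanks) with chemically synthesized human Max(13-93) bHLH-LZ analogs (not full-length Max) bearing noncanonical residues (hArg, Tha, Aib, Nle at 65) and aromatic Cys staples. Read-out per 8-mer (and its reverse complement): E-score (rank-based enrichment, -0.5 to 0.5) and Z-score of median probe intensity.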

Question: How did the “PBM 8-mer E-score” value turn out when GTCGGGCA was run?
Answer: -0.103 ± 0.025

Question: ACACGTTA was tested. Which “PBM 8-mer E-score” value did it give?
Answer: 0.08518 ± 0.00069

Question: With AAGTTTAC as the sequence, how does the “PBM 8-mer E-score” value read?
Answer: -0.0181 ± 0.035

Question: Which “PBM 8-mer E-score” value does the source give for ACGTGTGC here?
Answer: 0.2375 ± 0.00032

Question: How did the “PBM 8-mer E-score” value turn out when TTATTGAA was run?
Answer: 0.3 ± 0.015

Question: ACTCACAA was tested. Which “PBM 8-mer E-score” value did it give?
Answer: 0.124 ± 0.028

Question: Which “PBM 8-mer E-score” value does the source give for AGCTACTA here?
Answer: 0.0815 ± 0.033

Question: GGCCACAC was tested. Which “PBM 8-mer E-score” value did it give?
Answer: -0.0997 ± 0.082

Question: For CCTGCGAA, which “PBM 8-mer E-score” value is on record?
Answer: -0.0794 ± 0.0094

Question: With CATACTCG as the sequence, how does the “PBM 8-mer E-score” value read?
Answer: 0.0129 ± 0.075

Question: For GGTCCCGA, which “PBM 8-mer E-score” value is on record?
Answer: -0.305 ± 0.042

Question: How did the “PBM 8-mer E-score” value turn out when CGTATAAG was run?
Answer: 0.0878 ± 0.037

Question: How did the “PBM 8-mer E-score” value turn out when ATATAAAA was run?
Answer: 0.186 ± 0.049

Question: AAGTTGAA was tested. Which “PBM 8-mer E-score” value did it give?
Answer: 0.0152 ± 0.0042

Question: How did the “PBM 8-mer E-score” value turn out when CACGTGTC was run?
Answer: 0.366 ± 0.032

Question: AAGTATAT was tested. Which “PBM 8-mer E-score” value did it give?
Answer: 0.136 ± 0.0036

Question: GGTAATTA was tested. Which “PBM 8-mer E-score” value did it give?
Answer: 0.24 ± 0.0065

Question: For ACCCCAAC, which “PBM 8-mer E-score” value is on record?
Answer: 0.217 ± 0.019

Question: With ACCGCTTC as the sequence, how does the “PBM 8-mer E-score” value read?
Answer: -0.17 ± 0.019

Question: For CTATTTAA, which “PBM 8-mer E-score” value is on record?
Answer: -0.0132 ± 0.0071

Question: Which “PBM 8-mer E-score” value does the source give for ACACAAGA here?
Answer: 0.0809 ± 0.01

Question: How did the “PBM 8-mer E-score” value turn out when AACGTGTC was run?
Answer: -0.0169 ± 0.047

Question: Which “PBM 8-mer E-score” value does the source give for AACGTGGT here?
Answer: 0.224 ± 0.05

Question: For AAATAGAC, which “PBM 8-mer E-score” value is on record?
Answer: 0.235 ± 0.0036

Question: CTGGTGGA was tested. Which “PBM 8-mer E-score” value did it give?
Answer: -0.184 ± 0.0071

Question: GAATTCCA was tested. Which “PBM 8-mer E-score” value did it give?
Answer: 0.0438 ± 0.014

Question: GTCTTCAC was tested. Which “PBM 8-mer E-score” value did it give?
Answer: -0.127 ± 0.079

Question: With GCCCTCAA as the sequence, how does the “PBM 8-mer E-score” value read?
Answer: 0.0476 ± 0.024

Question: Which “PBM 8-mer E-score” value does the source give for GTGCCCGA here?
Answer: -0.169 ± 0.03

Question: With AAGGGGTG as the sequence, how does the “PBM 8-mer E-score” value read?
Answer: 0.117 ± 0.065

Question: Which “PBM 8-mer E-score” value does the source give for GATACAAC here?
Answer: 0.0906 ± 0.034

Question: With GCTGGGAA as the sequence, how does the “PBM 8-mer E-score” value read?
Answer: -0.192 ± 0.031

Question: How did the “PBM 8-mer E-score” value turn out when CCCCCTCA was run?
Answer: 0.0422 ± 0.049

Question: For AATCACAA, which “PBM 8-mer E-score” value is on record?
Answer: 0.166 ± 0.021

Question: ACTACATA was tested. Which “PBM 8-mer E-score” value did it give?
Answer: 0.239 ± 0.06

Question: Which “PBM 8-mer E-score” value does the source give for CCGCCCCA here?
Answer: 0.349 ± 0.038

Question: ACCCACCT was tested. Which “PBM 8-mer E-score” value did it give?
Answer: 0.13 ± 0.029

Question: With ACCTGCGC as the sequence, how does the “PBM 8-mer E-score” value read?
Answer: -0.114 ± 0.011

Question: With TCACCCCA as the sequence, how does the “PBM 8-mer E-score” value read?
Answer: 0.368 ± 0.011

Question: With GGCCCATA as the sequence, how does the “PBM 8-mer E-score” value read?
Answer: -0.0795 ± 0.036

Question: With AATAATGT as the sequence, how does the “PBM 8-mer E-score” value read?
Answer: 0.283 ± 0.0037

Question: Which “PBM 8-mer E-score” value does the source give for CAAATCCA here?
Answer: 0.0168 ± 0.048

Question: With GCATGTGA as the sequence, how does the “PBM 8-mer E-score” value read?
Answer: 0.159 ± 0.02

Question: How did the “PBM 8-mer E-score” value turn out when CAAGGCAA was run?
Answer: 0.0983 ± 0.056

Question: AAAGCGGA was tested. Which “PBM 8-mer E-score” value did it give?
Answer: 0.0459 ± 0.0043

Question: ACATATAT was tested. Which “PBM 8-mer E-score” value did it give?
Answer: 0.255 ± 0.024

Question: With TCGCCCCA as the sequence, how does the “PBM 8-mer E-score” value read?
Answer: 0.24 ± 0.018

Question: How did the “PBM 8-mer E-score” value turn out when AACCCATA was run?
Answer: 0.229 ± 0.016

Question: With AAAAAAAG as the sequence, how does the “PBM 8-mer E-score” value read?
Answer: 0.126 ± 0.056

Question: How did the “PBM 8-mer E-score” value turn out when AACGTATA was run?
Answer: 0.251 ± 0.032

Question: Which “PBM 8-mer E-score” value does the source give for CAAGGTTA here?
Answer: -0.0419 ± 0.083

Question: Which “PBM 8-mer E-score” value does the source give for AGTGGGCA here?
Answer: 0.0757 ± 0.023

Question: How did the “PBM 8-mer E-score” value turn out when AAATTGCA was run?
Answer: 0.0694 ± 0.01

Question: How did the “PBM 8-mer E-score” value turn out when TAATATAA was run?
Answer: 0.152 ± 0.00074

Question: Which “PBM 8-mer E-score” value does the source give for AATTGGGC here?
Answer: 0.1581 ± 0.00092

Question: Which “PBM 8-mer E-score” value does the source give for ATTCGGAG here?
Answer: -0.0732 ± 0.026

Question: ATATAACC was tested. Which “PBM 8-mer E-score” value did it give?
Answer: 0.16 ± 0.041

Question: For GGAGTAGA, which “PBM 8-mer E-score” value is on record?
Answer: 0.139 ± 0.0065

Question: Which “PBM 8-mer E-score” value does the source give for CACATTCC here?
Answer: -0.108 ± 0.075

Question: Which “PBM 8-mer E-score” value does the source give for CATGTTCG here?
Answer: 0.00518 ± 0.06

Question: Which “PBM 8-mer E-score” value does the source give for ATAGTGCG here?
Answer: 0.0132 ± 0.011

Question: How did the “PBM 8-mer E-score” value turn out when TTAATCAA was run?
Answer: 0.0337 ± 0.0076

Question: CACCCCAC was tested. Which “PBM 8-mer E-score” value did it give?
Answer: 0.319 ± 0.067

Question: How did the “PBM 8-mer E-score” value turn out when AAGGCACT was run?
Answer: 0.0491 ± 0.026

Question: For CTATCATA, which “PBM 8-mer E-score” value is on record?
Answer: 0.149 ± 0.03

Question: CGACCAAG was tested. Which “PBM 8-mer E-score” value did it give?
Answer: -0.128 ± 0.0088

Question: With CGGCGTGA as the sequence, how does the “PBM 8-mer E-score” value read?
Answer: -0.113 ± 0.017

Question: For AAGATGCA, which “PBM 8-mer E-score” value is on record?
Answer: 0.262 ± 0.023

Question: CACGTGAC was tested. Which “PBM 8-mer E-score” value did it give?
Answer: 0.386 ± 0.011

Question: For AGTAGAAT, which “PBM 8-mer E-score” value is on record?
Answer: 0.192 ± 0.0085

Question: ACACGGGT was tested. Which “PBM 8-mer E-score” value did it give?
Answer: -0.046 ± 0.012

Question: With CCACGCGG as the sequence, how does the “PBM 8-mer E-score” value read?
Answer: 0.323 ± 0.026

Question: With AATTAAAG as the sequence, how does the “PBM 8-mer E-score” value read?
Answer: 0.133 ± 0.025

Question: Which “PBM 8-mer E-score” value does the source give for AGGAGGGC here?
Answer: -0.0974 ± 0.038

Question: ATTCAGAG was tested. Which “PBM 8-mer E-score” value did it give?
Answer: -0.21 ± 0.046

Question: Which “PBM 8-mer E-score” value does the source give for ATAAACGA here?
Answer: 0.233 ± 0.029

Question: For GATCGAGA, which “PBM 8-mer E-score” value is on record?
Answer: -0.0884 ± 0.04

Question: For AGCAGTTC, which “PBM 8-mer E-score” value is on record?
Answer: 0.00143 ± 0.078

Question: ATAAACGC was tested. Which “PBM 8-mer E-score” value did it give?
Answer: -0.0771 ± 0.058

Question: With ACCGCCGG as the sequence, how does the “PBM 8-mer E-score” value read?
Answer: -0.212 ± 0.076

Question: With ATCGGATC as the sequence, how does the “PBM 8-mer E-score” value read?
Answer: -0.225 ± 0.064

Question: With AAGATCTG as the sequence, how does the “PBM 8-mer E-score” value read?
Answer: 0.0847 ± 0.069

Question: With AACGTGGC as the sequence, how does the “PBM 8-mer E-score” value read?
Answer: 0.192 ± 0.021

Question: Which “PBM 8-mer E-score” value does the source give for ACGGAGAA here?
Answer: 0.18 ± 0.029

Question: CTTAATAA was tested. Which “PBM 8-mer E-score” value did it give?
Answer: -0.0695 ± 0.0064

Question: How did the “PBM 8-mer E-score” value turn out when TACCCCAA was run?
Answer: 0.29 ± 0.036

Question: For CGTACCCC, which “PBM 8-mer E-score” value is on record?
Answer: 0.246 ± 0.015

Question: ATCACCCA was tested. Which “PBM 8-mer E-score” value did it give?
Answer: 0.0137 ± 0.037

Question: Which “PBM 8-mer E-score” value does the source give for AGGAACTG here?
Answer: -0.188 ± 0.049

Question: Which “PBM 8-mer E-score” value does the source give for ACAAACTA here?
Answer: 0.152 ± 0.048

Question: AATACGTG was tested. Which “PBM 8-mer E-score” value did it give?
Answer: 0.0524 ± 0.012

Question: How did the “PBM 8-mer E-score” value turn out when ATTACCCA was run?
Answer: 0.2414 ± 0.0019

Question: How did the “PBM 8-mer E-score” value turn out when ATCCCACC was run?
Answer: 0.193 ± 0.054

Question: TGTGCACA was tested. Which “PBM 8-mer E-score” value did it give?
Answer: -0.0483 ± 0.071

Question: Which “PBM 8-mer E-score” value does the source give for CAACACCC here?
Answer: 0.252 ± 0.0077

Question: ACAAAATC was tested. Which “PBM 8-mer E-score” value did it give?
Answer: 0.0704 ± 0.00074

Question: Which “PBM 8-mer E-score” value does the source give for AACCATAC here?
Answer: -0.0703 ± 0.11

Question: Which “PBM 8-mer E-score” value does the source give for AACCCTCT here?
Answer: -0.0379 ± 0.0099

Question: With CTGCATTA as the sequence, how does the “PBM 8-mer E-score” value read?
Answer: 0.0983 ± 0.0036

Question: ATGGGGAG was tested. Which “PBM 8-mer E-score” value did it give?
Answer: 0.252 ± 0.011

Question: With GGAGGGAC as the sequence, how does the “PBM 8-mer E-score” value read?
Answer: -0.162 ± 0.097

Question: With TGAGACAA as the sequence, how does the “PBM 8-mer E-score” value read?
Answer: 0.109 ± 0.058

Question: For GAGGGTCA, which “PBM 8-mer E-score” value is on record?
Answer: -0.00483 ± 0.032

Question: CCCTCCCC was tested. Which “PBM 8-mer E-score” value did it give?
Answer: 0.157 ± 0.25

Question: For CCAAGCAA, which “PBM 8-mer E-score” value is on record?
Answer: 0.0514 ± 0.029

Question: How did the “PBM 8-mer E-score” value turn out when CCCGAAAA was run?
Answer: 0.0645 ± 0.051

Question: How did the “PBM 8-mer E-score” value turn out when TAATATTA was run?
Answer: 0.35 ± 0.0053

Question: TAAATTCA was tested. Which “PBM 8-mer E-score” value did it give?
Answer: 0.111 ± 0.075

Question: With ATGGCCGC as the sequence, how does the “PBM 8-mer E-score” value read?
Answer: -0.0812 ± 0.007

Question: How did the “PBM 8-mer E-score” value turn out when AATTATTC was run?
Answer: 0.0609 ± 0.0053
